Laboratory results: PubChem BioAssay AID803 (The Scripps Research Institute Molecular Screening Center, 2007)
Hit rate of the full screen: of about 140,000 compounds, about 680 (0.49%) were called active. For the sample, actives were picked, then their nearest neighbours and some compounds at random. Values without a mark were called inactive. Cut-off read from the data, not from the text of the source: active = activation above about 5% (passing the limit was not always enough); inactive = the rest.

What follows are molecules tested against Galanin receptor type 2 (Homo sapiens) (UniProt O43603) (assay: human galanin receptor 2 activators – cell-based, primary screen (AID 803;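 note: 0% = vehicle buffer wells and 100% = reference agonist at full effect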)). Details: GALR2-expressing cells, agonist activation read-out; at 5.6 µM; active compounds read high.
Chain of Galanin receptor type 2 (Homo sapiens) (O43603 whole entry, looked up): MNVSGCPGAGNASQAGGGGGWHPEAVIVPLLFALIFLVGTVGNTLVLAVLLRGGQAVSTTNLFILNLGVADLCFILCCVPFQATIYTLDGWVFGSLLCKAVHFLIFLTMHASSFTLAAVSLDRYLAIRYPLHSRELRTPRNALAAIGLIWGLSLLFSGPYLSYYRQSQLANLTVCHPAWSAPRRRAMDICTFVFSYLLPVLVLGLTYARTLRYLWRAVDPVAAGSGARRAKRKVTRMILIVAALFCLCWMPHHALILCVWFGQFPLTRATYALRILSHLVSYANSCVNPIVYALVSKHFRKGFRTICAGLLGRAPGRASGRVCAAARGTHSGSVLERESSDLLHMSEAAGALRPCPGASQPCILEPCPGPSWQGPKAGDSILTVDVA

Row | SMILES | activation
1 | N#Cc1c(N)n(CCOC(=O)c2ccc(Cl)cc2)c2nc3ccccc3nc12 | 7.76% (active)
2 | O=C1CC(NNc2ccccc2)C(=O)N1c1cccc(Cl)c1 (stereo unspecified) | -2.24%
3 | Nc1nc(SCC(=O)NNc2c(Cl)cc(Cl)cc2Cl)n[nH]1 | -0.67%
4 | Cn1c(=O)oc2cc(S(=O)(=O)N3CCC(C(=O)Nc4ccc(OC(F)(F)F)cc4)CC3)ccc21 | 9.92% (active)
5 | CCOc1cc(C2C(C(=O)OC)=CN(C3CCCC3)C=C2C(=O)OC)cc(Br)c1O | 2.25%
6 | O=C(O)c1ccc(NC(=O)c2cccs2)cc1 | -3%
7 | CCCCOc1ccc(C(=O)NCC(=O)OCC(=O)N2CCN(S(=O)(=O)c3ccc(C)cc3C)CC2)cc1 | 7.56% (active)
8 | CC1(C)CC(=O)C=C(NCCN2CCNCC2)C1 | 33.1% (active)
9 | CCC(CC)C(=O)N1CCN(c2cccc(C)c2C)CC1 | -1.21%
10 | CCc1ccc(Oc2coc3cc(OC(=O)c4cc5ccccc5oc4=O)ccc3c2=O)cc1 | 0.76%
11 | O=C(Cc1cccs1)Nc1nnc(SCc2ccc(F)cc2)s1 | 1.11%
12 | O=C1c2cccc3cccc(c23)N1CN1CCN(c2ccccn2)CC1 | -1.31%
13 | Cc1cc[n+](-c2[nH]c(=O)sc2/C=N/NC(=O)c2ccccc2[O-])cc1C | 1.06%
14 | CCNS(=O)(=O)c1ccc(NC(=O)c2cncc(Br)c2)cc1 | -1.39%
15 | Cc1ccc(C(C)NC(=O)Cn2nc(C)c([N+](=O)[O-])c2C)cc1 (stereo unspecified) | -0.83%
16 | O=C(N/N=C/c1ccc(O)cc1)/C(=C/c1ccc([N+](=O)[O-])cc1)NC(=O)c1ccccc1 | -1.29%
17 | COCCNC(=S)N/N=C/c1c(C)[nH]c2ccccc12 | -0.61%
18 | CCC(C)NC(=O)c1ccc(N2CCC3(CC2)OCCO3)c([N+](=O)[O-])c1 (stereo unspecified) | 1.63%
19 | CCCOc1ccc(C(=O)C(CCC(CNCC)C(=O)c2ccc(OCCC)cc2)CNCC)cc1 (stereo unspecified) | 24.7% (active)
20 | CCOc1ccccc1N(CC(=O)Nc1ccccc1C(=O)OC)S(C)(=O)=O | -0.26%
21 | CC(C)C(=O)Nc1cccc(NC(=O)c2ccc([N+](=O)[O-])cc2Cl)c1 | 7.57% (active)
22 | O=C(Nc1cccc2ncccc12)c1ccc(-c2ccc(Cl)cc2Cl)o1 | -3.29%
23 | CCOc1ccc(Br)cc1S(=O)(=O)Nc1ccc(C(=O)OC(C)C(=O)N(C)c2ccccc2)cc1 (stereo unspecified) | -0.52%

Row | SMILES | activation
24 | COc1cc(SC#N)ccc1N=Cc1c(C)[nH]n(-c2ccc(C)cc2)c1=O | 17.6% (active)
25 | Cc1nn(-c2ccccc2)c(NC(=O)c2cccs2)c(-c2ccc(Cl)cc2)c1=O | -0.28%
26 | N=c1n(CCc2ccccc2)c2ccccc2n1Cc1ccccc1F | -1.04%
27 | O=C1N(c2ccc(Cl)cc2)C(c2ccc(Cl)cc2)N2CCCN12 (stereo unspecified) | -0.59%
28 | Cc1ccc2sc(NNC(=O)c3ccc4c(c3)OCCO4)nc2c1C | -2.21%
29 | O=C1N/C(=C/c2cccn2-c2ccccc2)C(=O)N1c1cccc(Cl)c1 | 6.96% (active)
30 | Cn1c(=O)c2c(nc(N3CCCCCC3)n2CC(=O)c2ccc(Br)cc2)n(C)c1=O | -0.03%
31 | Cc1sc2nc(COC(=O)C(NC(=O)c3ccc(Cl)cc3Cl)C(C)C)[nH]c(=O)c2c1C (stereo unspecified) | -1.47%
32 | CCN(/N=C/c1ccc(N(C)C)cc1)c1nc2ccccc2[nH]1 | -1.85%
33 | COc1ccc(C(=O)CN2C(=O)NC(C)(c3ccc(C)cc3)C2=O)cc1OC (stereo unspecified) | 10.3% (active)
34 | Cc1cc(-c2cccs2)nc(-n2cccc2)n1 | -2.57%
35 | Cc1cccc(C(=O)NC(=S)N2CCN(c3ccc([N+](=O)[O-])cc3)CC2)c1 | 0.09%
36 | N=C(N)SCc1cccc2ccccc12 | -1.3%
37 | CCN(CC)c1nc(-c2ccccc2)cc(C(F)(F)F)c1C#N | 14.6% (active)
38 | C/C(=N\N=C(N)N)c1ccc(Cl)cc1 | -2.59%
39 | CCOc1ccc(NC(=O)COc2ccc(C(=O)NC3CCCc4ccccc43)cc2OC)cc1 (stereo unspecified) | -0.21%
40 | O=C(Nc1ccc(S(=O)(=O)N2CCc3ccccc3C2)cc1)c1ccccc1 | -2.86%
41 | CSc1nc(-c2ccccc2)nc(C(Cl)Cl)n1 | 8.01% (active)
42 | C=CCN(CC=C)S(=O)(=O)c1ccc(C(=O)Nc2nc3c(s2)CCc2ccccc2-3)cc1 | 9.18% (active)
43 | CCOc1ccccc1C1C(C(=O)OC)=CN(C)C=C1C(=O)OC | 10.7% (active)
44 | CCCCNS(=O)(=O)c1ccc2nc(SCC(=O)Nc3cc(C)cc(C)c3)[nH]c2c1 | -1.87%
45 | CCOC(=O)Cc1csc(NC(=O)Nc2ccccc2)n1 | -2.31%
46 | CCCCOc1ccc(C(=O)NCc2ccncc2)cc1 | -0.14%

Row | SMILES | activation
47 | C=CCn1c(P(C)(=O)O)nc2ccccc21 | -0.16%
48 | O=C(Cn1nnc(-c2ccccc2)n1)NCc1ccccc1 | -0.65%
49 | COc1ccc(NC(=S)SC)cc1OC | -0.23%
50 | CC(=O)NNC1=Nc2ccccc2N(C)C(C)C1 (stereo unspecified) | -1.09%
51 | COc1cc2c(cc1/C=C1/NC(=O)N(c3ccccc3)C1=O)OCO2 | 1.22%
52 | COc1cc(NC(=S)NNC(=O)CC(C)C)c(OC)cc1Cl | -0.97%
53 | CC(=O)CCC(=O)c1ccc2ccccc2c1 | -2.23%
54 | O=S(=O)(O)c1nc2ccccc2n1Cc1ccc(Cl)cc1 | -2.3%
55 | CC(=O)NC(Cc1ccccc1)C(=O)NC1CCN(c2ncccc2[N+](=O)[O-])CC1 (stereo unspecified) | -0.16%
56 | CC(C)(C)c1ccc(C(=O)NCCn2c(N)c(C#N)c3nc4ccccc4nc32)cc1 | 6.59% (active)
57 | Cc1csc(NC(=O)c2ccc(-c3ccc(Cl)cc3Cl)o2)n1 | 8.53% (active)
58 | Cc1ccc(-c2cn3cc([N+](=O)[O-])ccc3n2)cc1 | -1.19%
59 | COC(=O)c1cc2nc(-c3ccccc3)cc(C(F)(F)F)n2n1 | -0.55%
60 | C/C(CCC(=O)OC[C@H]1O[C@H](C#Cc2ccccc2)C=C[C@@H]1Oc1ccc(C)cc1)=N\OC[C@@H](O)[C@H]1O[C@@H]2OC(C)(C)O[C@@H]2[C@H]1O | -0.18%
61 | CCNc1nc(NC(C)C)nc(N2CC(=O)N(CC(=O)OCC)C2=N)n1 | 0.96%
62 | CC(C)NC(=O)C(=O)NCCCOC(C)C | -1.05%
63 | COc1ccc(-c2cc3ccc(OCc4nn[nH]n4)cc3oc2=O)cc1 | 0.01%
64 | NCCCC[C@@H]1NC(=O)[C@H](CCC(=O)O)NC(=O)c2cc([N+](=O)[O-])cc(I)c2NCC[C@@H](C(N)=O)NC1=O | -0.98%
65 | N#Cc1c(NC(=O)c2ccc(N3CCOCC3)c([N+](=O)[O-])c2)sc2c1CCCC2 | -1.06%
66 | COc1ccc(OCc2cn3c(C)cc(C)nc3n2)cc1 | -0.2%
67 | Cc1cccc2cc(CN(Cc3cccs3)C(c3nnnn3C3CCCC3)C(C)C)c(=O)[nH]c12 (stereo unspecified) | -1.34%
68 | N#Cc1c(C(F)(F)F)cc(-c2ccccc2)nc1SCC(=O)N1CCOCC1 | -2.74%
69 | CCO/N=C(/C)c1c(O)cc(-c2ccccc2)n(-c2ccccc2)c1=O | 0.26%

Row | SMILES | activation
70 | COC(=O)c1ccc(NC(=O)C(C)N2C(=O)c3ccccc3C2=O)cc1 (stereo unspecified) | 8.37% (active)
71 | O=C(NCCc1ccccc1)/C(=C\c1ccc([N+](=O)[O-])cc1)NC(=O)c1ccccc1 | -1.62%
72 | COc1cccc(/C=N/NC(=O)CNC(=O)c2ccc(S(=O)(=O)N3CCOCC3)cc2)c1OC | -1.42%
73 | N#Cc1ccccc1NC(=O)c1cccc(COc2ccc(Cl)cc2Cl)c1 | -1.81%
74 | O=C(CSc1ncn[nH]1)Nc1ccnc2ccccc12 | -2.63%
75 | O=C(Oc1ccccc1Cl)c1ccc(N2CCOCC2)c([N+](=O)[O-])c1 | -1.48%
76 | Cc1ccc2nc(NC(=O)C3CCN(S(=O)(=O)c4ccc5c(c4)oc(=O)n5C)CC3)sc2c1 | -1.18%
77 | O=C(CSc1ccccc1)Nc1cc(Cl)ccc1Oc1ccccc1 | -0.74%
78 | COC(=O)CNC(=O)c1ccccc1[N+](=O)[O-] | -2.69%
79 | CCOC(=O)Cc1csc(NC(NC(=O)OCC)(C(F)(F)F)C(F)(F)F)n1 | -2.02%
80 | CCc1cc(C(=O)OC)c(NC(=O)CC2Sc3ccc(C(F)(F)F)cc3NC2=O)s1 (stereo unspecified) | 1.46%
81 | OC(COc1cccc2ccccc12)CN1CCN(c2ccccn2)CC1 (stereo unspecified) | 14.5% (active)
82 | COc1ccc(Nc2nc(N)nc(CSC(=S)N3CCC(C)CC3)n2)cc1 | 0.01%
83 | COc1ccc(C2CC(c3ccccc3)=NN2C(=O)CSc2nccc(=O)[nH]2)cc1 (stereo unspecified) | 0.01%
84 | O=C(CN1C2=NCCN2c2ccccc21)c1cccs1 | 0.13%
85 | Cc1ccc(CCC(=O)Nc2ncc(Cc3cc(Cl)ccc3Cl)s2)o1 | 8.73% (active)
86 | Cc1cc(F)ccc1S(=O)(=O)N1CCCOC1CNC(=O)C(=O)NCCC1=CCCCC1 (stereo unspecified) | -0.65%
87 | O=C(Cn1nnc(-c2ccccc2)n1)N/N=C/c1ccc(-c2ccc(Cl)cc2)o1 | -0.89%
88 | O=C(O)CCC(=O)N(Cc1cccs1)Cc1cccs1 | 0.14%
89 | CCC(C)C(=O)Nc1cc([N+](=O)[O-])ccc1Cl (stereo unspecified) | -0.24%
90 | Cc1cccn2c(=O)c3cc(C(=O)N4COCC4(C)C)n(C)c3nc12 | 0.31%
91 | COc1cccc(N2CCN(C(=O)Nc3ccc4c(c3)NC(=O)CO4)CC2)c1 | -2.77%
